Compounds with a hit are over-represented: about 5.4% of the library has one in this group of screens.
Lassa entry inh = blocks Lassa virus binding to or entry into cells | hit rate 1.2% among 300,000 | Lassa virus pseudotype entry inhibition, cell reporter | Potency, µM (titrated, usually from 37.9 µM), usual class: inhibitors; calls by dose curve; tested in HEK293 cells; further: nearly all actives have a fitted effect of over 50% in size
Sm TGR block = blocks Schistosoma mansoni thioredoxin glutathione reductase; Q962Y6; purified TGR, DTNB reduction, TNB absorbance 405 nm; Potency, µM (top dose mostly 114 µM), usual class: inhibitors; hit rate 3% among 360,000; active means well fitted inhibition curve with a large enough effect; inconclusive means small, poorly fitted or top-dose-only effect; inactive means no such curve, though single readings can be large or run the other way; further: nearly all actives have a fitted effect of over 60% in size
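TGR 20 nM + NADPH 100 uM (dispensed conc.), cpd preinc 15 min RT; start with NADPH (500 uM addition) then DTNB (15 mM addition). Kinetic TNB absorbance, 405 nm filter. Four-parameter Hill fit across titration.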
VACV Venus inh = inhibitors of vaccinia virus (Venus reporter); Vaccinia virus Venus reporter expression, fluorescence; Potency, µM (titrated, usually from 36.5 µM), hits mostly inhibitors; hit rate 0.46% among 330,000; AID 720580; calls by dose curve; tested in A549 cells; further: nearly all actives have a fitted effect of over 30% in size
Marburg entry inh = blocks Marburg virus binding to or entry into cells | Marburg virus pseudotyped entry inhibition, cell reporter | Potency, µM (series often up to 37.8 µM), most hits filed as inhibitors | hit rate 1.8% among 300,000; calls by dose curve; tested in HEK293 cells
FMDV inh = blocks foot and mouth disease virus | FMDV antiviral cell-based qHTS | Potency, µM (series often up to 57.9 µM), actives largely listed as inhibitors | hit rate 1.2% among 410,000 | AID 1159524; calls by dose curve; tested in HEK293T cells; further: read-out not given here; nearly all actives have a fitted effect of over 45% in size
Vaccinia mCherry = inhibitors of vaccinia virus infection (mCherry reporter signal). Vaccinia virus mCherry reporter infection, fluorescence. Potency, µM (top dose mostly 36.5 µM), hits mostly inhibitors. hit rate 0.63% among 310,000; calls by dose curve; tested in A549 cells; further: nearly all actives have a fitted effect of over 35% in size
A number is an active result; ! = repeats disagree; [ ] = another dose, or the depositor's remark.

Screening COc1ccc(S(=O)(=O)N(CC(=O)N2CCN(c3ccccc3)CC2)c2ccccc2)cc1 returned Lassa entry inh inconclusive, Sm TGR block inactive, Marburg entry inh inactive and FMDV inh inactive.
`COc1ccc(CN2CCCC(C(=O)c3ccc(Cl)cc3)C2)cc1Cn1cccn1` (configuration not stated) gave Lassa entry inh 10µM, Sm TGR block inactive, VACV Venus inh inactive, Marburg entry inh 2.82µM, FMDV inh inactive and Vaccinia mCherry inactive.
For Cc1noc(C)c1C(=O)N1CCC[C@@]2(CCN(Cc3nccs3)C2)C1 the results were FMDV inh inactive.
`COc1cccc(OC)c1C(=O)Nc1cccc(-c2nc3cc(C)cc(C)c3o2)c1` gave Lassa entry inh inactive, Sm TGR block inactive, VACV Venus inh inconclusive, Marburg entry inh inactive, FMDV inh inactive and Vaccinia mCherry inconclusive.
For Cc1ccc(Cl)cc1N1CCN(C(=O)c2cc3c(=O)[nH]c4ccccc4c3n2C)CC1 the results were Lassa entry inh inconclusive, Sm TGR block inactive, VACV Venus inh inactive, Marburg entry inh 5.62µM!, FMDV inh 7.94µM and Vaccinia mCherry inconclusive.
`O=S1(=O)CCO[C@H]2CCCC[C@@H]2N1Cc1ccccc1Br` gave VACV Venus inh inactive and Vaccinia mCherry inactive.
For CCN(c1cc(C)cc(C)c1)S(=O)(=O)c1nnc(NC(=O)C2CCCCC2)s1 the results were Lassa entry inh inactive, Sm TGR block inactive, VACV Venus inh inactive, FMDV inh inactive and Vaccinia mCherry inactive.
O=C1c2cc([N+](=O)[O-])cc3cc([N+](=O)[O-])cc(c23)C(=O)N1c1ccccn1 was read as Lassa entry inh inconclusive, Sm TGR block 50µM, VACV Venus inh inactive, Marburg entry inh inconclusive, FMDV inh 13µM and Vaccinia mCherry inactive.
`CCN(CC(=O)NCc1ccc(F)cc1)C(=O)/C=C/c1ccco1` gave Sm TGR block 20µM, VACV Venus inh inactive, FMDV inh inactive and Vaccinia mCherry inactive.
Screening C/C(Cl)=C\Cn1c(NCCc2ccccc2)nc2c1c(=O)n(C)c(=O)n2C returned Lassa entry inh 4.6µM, Sm TGR block inactive, VACV Venus inh inactive, Marburg entry inh 3.7µM and Vaccinia mCherry inconclusive.
For COc1ccc(C2c3c(-c4ccccc4)n[nH]c3C(=O)N2c2ccc(C(=O)O)cc2)cc1 (configuration not stated) the results were Sm TGR block inactive and FMDV inh inactive.
`CC(C)CON=C1C[C@@H](O)[C@@H](O)[C@@H]2[C@H]3C(=O)N(Cc4ccccc4)C(=O)[C@@H]3CC[C@@H]12` gave Marburg entry inh inactive.
Screening O=C(NNC(=O)c1ccccn1)c1cccc([N+](=O)[O-])c1 returned Sm TGR block inactive, VACV Venus inh inconclusive, Marburg entry inh inactive, FMDV inh inactive and Vaccinia mCherry inactive.
`CCCCNC(=S)Nc1cc(S(=O)(=O)N2CCCCC2)ccc1C` gave Lassa entry inh inconclusive, Sm TGR block 2µM, VACV Venus inh inactive, Marburg entry inh inconclusive, FMDV inh inactive and Vaccinia mCherry inactive.
COc1cc(C(C[N+](=O)[O-])c2c(N)n(C)c(=O)n(C)c2=O)ccc1O (configuration not stated) was read as Lassa entry inh inconclusive, Sm TGR block inactive, VACV Venus inh inactive, Marburg entry inh inconclusive, FMDV inh 18µM and Vaccinia mCherry inactive.
Screening COc1ccc(CCNC(=O)c2ccc3c(c2)N(Cc2c(F)cccc2Cl)C(=O)CS3)cc1OC returned Lassa entry inh inconclusive, Sm TGR block inactive, VACV Venus inh inactive, FMDV inh inconclusive and Vaccinia mCherry inactive.
Screening O=C(COc1ccccc1)Nc1nc(-c2ccc(S(=O)(=O)N3CCOCC3)cc2)cs1 returned Lassa entry inh inconclusive, Sm TGR block inactive, VACV Venus inh inactive, Marburg entry inh inconclusive, FMDV inh 14µM and Vaccinia mCherry inactive.
`CN(CC(=O)Nc1cccc(S(=O)(=O)NC2=NCCCCC2)c1)Cc1ccc(C(C)(C)C)cc1` gave Lassa entry inh inconclusive, Sm TGR block inactive, VACV Venus inh inactive, Marburg entry inh inconclusive, FMDV inh inactive and Vaccinia mCherry inactive.
For COc1ccc(C2=CC3=C(Br)C(=O)C(C)(OC(=O)c4ccc(Cl)nc4)C(=O)C3=CO2)cc1 (configuration not stated) the results were Lassa entry inh inconclusive, Sm TGR block 10µM, VACV Venus inh inconclusive, Marburg entry inh inactive, FMDV inh inactive and Vaccinia mCherry inconclusive.
`COC(=O)N/N=C/c1cn(CCCOc2ccccc2)c2ccccc12` gave Lassa entry inh inconclusive, Sm TGR block inactive, VACV Venus inh inconclusive, Marburg entry inh 16µM, FMDV inh inconclusive and Vaccinia mCherry inconclusive.
`Cc1ccc(C(=O)Nc2cnc3ccccc3c2)cc1` gave Lassa entry inh 5µM, Sm TGR block inactive, VACV Venus inh inactive, Marburg entry inh inconclusive, FMDV inh 3.5µM and Vaccinia mCherry inactive.
Screening CN=c1scc(-c2cccs2)n1/N=C/c1ccccc1O returned Lassa entry inh 1.3µM, Sm TGR block inactive, VACV Venus inh inconclusive, Marburg entry inh 0.28µM, FMDV inh 4µM and Vaccinia mCherry inconclusive.
For Cn1c(=O)c2c(nc(N/N=C/c3cccnc3)n2Cc2ccc(F)cc2)n(C)c1=O the results were Lassa entry inh inconclusive, Sm TGR block inactive, VACV Venus inh inactive, Marburg entry inh inactive, FMDV inh inactive and Vaccinia mCherry inactive.
CCOC(=O)c1scc(-c2ccc(C)cc2)c1S(=O)(=O)Nc1cc(Cl)ccc1OC was read as Lassa entry inh inconclusive, Sm TGR block inactive, VACV Venus inh inactive, FMDV inh inactive and Vaccinia mCherry inactive.
For O=C(C#Cc1ccccc1)c1ccco1 the results were Lassa entry inh 11.2µM, Sm TGR block 0.891µM, VACV Venus inh 12.6µM, Marburg entry inh inconclusive, FMDV inh 8.91µM and Vaccinia mCherry 10µM.
`COc1ccc(-c2nn(-c3ccccc3)cc2C(=O)NCC(c2cccs2)N2CCOCC2)cc1` (configuration not stated) gave Lassa entry inh inactive, Sm TGR block inactive, VACV Venus inh inactive, Marburg entry inh inconclusive, FMDV inh inactive and Vaccinia mCherry inactive.
Screening COc1ccc(CCNC(=O)c2ccc(Cn3c(=O)c4cccn4c4cccnc43)cc2)cc1OC returned Lassa entry inh inactive, Sm TGR block inactive, VACV Venus inh inactive, FMDV inh inactive and Vaccinia mCherry inactive.
Screening CN(C)S(=O)(=O)c1ccc2c(c1)N(CC(=O)N1CCN(c3cccc(Cl)c3)CC1)CCS2 returned Lassa entry inh inactive, Sm TGR block inactive, VACV Venus inh inactive, FMDV inh inconclusive and Vaccinia mCherry inactive.
CCOc1ccc(-c2nnc(SCC(=O)Nc3cc(C)ccc3OC)o2)cc1 was read as Lassa entry inh inactive, Sm TGR block 11µM, VACV Venus inh inactive, Marburg entry inh inactive, FMDV inh inactive and Vaccinia mCherry inactive.
For Cc1ccc(-c2nn(-c3ccccc3)cc2CN(Cc2ccccc2)C(=O)c2ccco2)o1 the results were Lassa entry inh inconclusive, Sm TGR block inactive, Marburg entry inh inconclusive and FMDV inh 28.2µM.
Screening Cc1cccc(C)c1OCc1cc(C(=O)NCC2CCCCC2)no1 returned Sm TGR block inactive and FMDV inh inactive.

High-throughput results as filed in PubChem.
